Assay outcomes deposited in PubChem BioAssay by National Center for Advancing Translational Sciences (NCATS).
Pf growth 96h: Primary qHTS for delayed death inhibitors of the malarial parasite plastid, 96 hour incubation; P. falciparum luciferase reporter growth, 96 h; Potency, µM (titrated, usually from 28.7 µM), for the others: top-dose activity change, negative = inhibition, hits mostly inhibitors; 6.9% of 320,000 active; AID 504834, 2011; also: potency is read from the fitted curve at half-maximal effect
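P. falciparum expressing integrated firefly luciferase, in erythrocytes at 2% hematocrit, 0.05% parasitemia, incubated with compounds 96 h at 37 C, 5% CO2. Growth inhibition read as loss of luminescence; two-generation exposure targets delayed-death apicoplast inhibitors.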
HCMV inh: qHTS Assay for inhibitors of the human cytomegalovirus (HCMV). HFF cells, HCMV-luciferase reporter, 72 h; active compounds read low. activity change, negative = inhibition, % at 57.5 µM. 4.5% of 410,000 active; in the data active = activity change below about -60%; inconclusive = no clear call, values can overlap the other calls; inactive = above about -39%
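Steps: HFFs plated, 16 h 37C; compounds added; HCMV-luciferase added to MOI 1 PFU/cell; 72 h 37C; OneGlo reagent, 5 min room temperature; luminescence read, normalized to controls.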
HCV inhibitor: qHTS Assay for Inhibitors of Hepatitis C Virus (HCV); Huh7.5.1 HCVcc-Cre infection, luciferase reporter, 44 h; Potency, µM (titrated, usually from 41.8 µM), for the others: at the top dose activity change, negative = inhibition, most hits filed as inhibitors; 3.4% of 340,000 active; AID 651820, 2012; also: potency is read from the fitted curve at half-maximal effect
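Antiviral activity was scored by luciferase reporter output from cells infected with HCVcc-Cre (~0.5 moi) in presence of compound, 44 h infection period, cells seeded 1,000/well 4 h prior.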
Pf growth 48h: Primary qHTS for delayed death inhibitors of the malarial parasite plastid, 48 hour incubation; P. falciparum luciferase growth in erythrocytes, 48 h; Potency, µM (doses to about 28.7 µM), inactives show top-dose activity change, negative = inhibition, most hits filed as inhibitors; 5.9% of 310,000 active; also: potency is read from the fitted curve at half-maximal effect
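Growth was read as firefly luciferase luminescence after a 48 h, 37 C, 5% CO2 exposure of compounds to reporter-bearing P. falciparum cultures (0.1% parasitemia, 2% hematocrit final) in Albumax-supplemented RPMI 1640.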
Numbers without * were called inactive; i = inactive; ? = inconclusive; nt = not tested or not shown; [ ] = remark or other dose. Sampled rows, rich in hits. Any-hit rate of the full collection: about 13%. Unless noted, calls follow the shape of the dose curve; as a rule, active = well fitted inhibition curve with a large enough effect; inconclusive = small, poorly fitted or top-dose-only effect, or another doubt; inactive = no such curve, though single readings can be large or run the other way. % is scaled to controls: 0 for no effect and ±100 for the full control effect.

SMILES	Pf growth 96h	HCMV inh	HCV inhibitor	Pf growth 48h
Cc1cccc(NS(=O)(=O)c2cccc(C(=O)N3CCN(C/C=C/c4ccccc4)CC3)c2)c1	10µM*	2	?	12µM*
CCOC(=O)C1(CCOc2ccccc2)CCN(Cc2ccc(O)c(Cl)c2)CC1	?	-26	?	?
CC(=O)N(Cc1cc2cc(C)c(C)cc2n2nnnc12)CC1COCCO1 (centres undefined)	2.9µM*	11	-4%	33%
Cc1ccc(S(=O)(=O)c2cnc(SCC(=O)Nc3cccc(Cl)c3)nc2N)cc1C	nt	9	nt	nt
CCc1ccccc1NC(=O)Cn1c(=O)n(Cc2ccco2)c(=O)c2ccccc21	nt	3	nt	nt
Cc1ccccc1OCc1nnc(SCc2cc(=O)c3cccc(F)c3[nH]2)n1C	nt	-8	nt	nt
CC1CN=C(c2cc(Cl)c(N)c(Cl)c2)c2c3ccccc3[n+]([O-])n21 (centres undefined)	nt	55	nt	nt
Cc1ccccc1NC(=O)c1ccco1	?	-13	11%	19%
CCOC(=O)N1CCc2c(sc3c2c(=O)n(Cc2ccccc2)c(=O)n3Cc2ccccc2Cl)C1	nt	-39	nt	nt
Cc1[nH]c2ccccc2c1C(=O)CN1CCCCC1C (centres undefined)	15µM*	22	4%	-5%
COc1ccc(-n2c(=S)[nH]c3cc(C(=O)Nc4ccc(F)cc4)ccc3c2=O)c(OC)c1	4%	-70*	?	11%
COc1ccc(C(CC(=O)N2CCOCC2)c2c(OC)cc(OC)c3ccc(=O)oc23)cc1 (centres undefined)	?	11	3%	?
Nc1nc(-c2ccc(S(=O)(=O)N3CCCCC3)cc2)cs1	13µM*	-12	?	?
CC(=O)c1cccc(NC(=O)Cc2ccc(NC(=O)N3CCCCc4ccccc43)cc2)c1	nt	11	nt	nt
O=C(NCCCN1CCCC1=O)c1ccc2c(c1)NC(=O)C(N1CCOCC1)S2 (centres undefined)	0.93µM*	3	35%	-4%
CCc1ccc2[nH]c(=O)c(CN(CCN(C)C)C(=O)Nc3ccccc3OC)cc2c1	?	-13	-6%	?
Cc1ccc(Cl)cc1N1CCN(C(=O)c2cn(C)c3ccc(S(=O)(=O)N4CCC(C)CC4)cc3c2=O)CC1	nt	12	nt	nt
Cc1occc1-c1nnc(SCC(=O)NCc2cccs2)n1CC1CCCO1 (centres undefined)	5.2µM*	-11	20%	?
Cc1ccc2c(c1)-c1c(cnn1CC(=O)N1CCN(c3cccc(C(F)(F)F)c3)CC1)CO2	nt	-6	nt	nt
Cc1cccc(N2CCN(C(=O)CNC(=O)Cc3ccccc3)CC2)c1C	nt	-19	?	nt
CCOc1ccccc1NC(=O)CCc1c(C)nn(-c2ccc(N3CCOCC3)nn2)c1C	nt	-3	nt	nt
O=C(CSc1nc2ccccc2c(=O)n1-c1ccc(F)c(Cl)c1)Nc1cccc(S(=O)(=O)N2CCOCC2)c1	4.1µM*	?	?	?
CCc1c(C)nc(Nc2nc(C)c3cc(OC)ccc3n2)[nH]c1=O	-19%[5.75 µM]	106	?	?
CC(C)[C@@H](C(=O)NC1CCN(Cc2ccccc2)CC1)N1C(=O)N2CCc3c([nH]c4ccccc34)[C@@]2(C)C1=O	7.4µM*	-65*	-52%	?
COP(=O)(OC)c1nc(-c2cccc3ccccc23)oc1NCc1ccccc1	?	-13	3%	?
SMILES	Pf growth 96h	HCMV inh	HCV inhibitor	Pf growth 48h
CS(=O)(=O)c1ccc(C(=O)Nc2ccc(N3CCCCC3)cc2)c(Cl)c1	?	-11	?	225%
CCC(=O)N1CCc2cc(Br)cc(S(=O)(=O)N3CCCCC3CC)c21 (centres undefined)	?	10	-24%	1µM*
Fc1ccc(C2c3[nH]c4ccccc4c3CCN2Cc2cccn2-c2ncccn2)cc1 (centres undefined)	18%	-91*	?	-3%
CCCCc1nc2ccccc2n2c(-c3ccc(C)cc3)c3c(=O)n(C)c(=O)n(C)c3c12	nt	9	nt	nt
CN1OC(C)(CC(=O)NCc2ccccc2)N=C1c1ccccc1Cl (centres undefined)	nt	-4	nt	nt
Cc1ccc(S(=O)(=O)CC(c2ccccc2)N2CCOCC2)cc1 (centres undefined)	9.3µM*	4	?	2%
CCC(=O)N1CCc2cc(Br)cc(S(=O)(=O)NCCN3CCCCC3C)c21 (centres undefined)	?	-4	?	3%
C#CCn1c(=NC(=O)c2cccs2)sc2cccc(OCC)c21	?	-67*	?	?
C=CCOc1cccc(CNc2ccc3[nH]c(=O)[nH]c3c2)c1	10%	-22	11µM*	2%
Cc1nc(NCC2CCCO2)c2nnn(Cc3ccccc3)c2n1 (centres undefined)	-3%	34	25%	0%
COc1ccc(Cl)cc1Nc1nc(C)cc(=O)[nH]1	nt	40	10µM*	0%
CNC(=O)/C(=N\O)c1ccccc1	9.3µM*	nt	nt	46%
COc1ccccc1N1CCN(C(=O)Cn2c(=O)n3nc(-c4cccc(C)c4)nc3c3ccccc32)CC1	nt	15	nt	nt
Cc1ccc(-n2nc(C)c3c(C(F)(F)F)cc(-c4cccnc4)nc32)cc1Cl	nt	-2	nt	nt
CCOC(=O)C1=C(C)N(CCCCCC(=O)O)C(=O)NC1c1cccc([N+](=O)[O-])c1 (centres undefined)	4%	-16	27%	-3%
Cc1ccc(O)c(C(=O)c2cnc3onc(-c4ccc(F)cc4)c3c2)c1	2.3µM*	-12	?	3.3µM*
CCOc1ccc(-n2c(SCC(=O)N3CCCc4ccccc43)nc3c([nH]c4ccccc43)c2=O)cc1	nt	10	nt	nt
O=C(COc1ccc(Cl)cc1)NCCc1csc(-c2cccc(F)c2)n1	nt	12	nt	nt
O=C(Nc1ccc(Br)cc1F)c1ccc2nc(CCc3ccccc3)oc2c1	nt	59	nt	nt
CN(Cc1ccccc1)C(=O)Cn1c(=O)oc2cc(S(=O)(=O)NCc3ccccc3)ccc21	-2%	-71*	14µM*	nt
CCCSc1nsc(NC(=O)CCC)n1	3.7µM*	-103*	-6%	i
Nc1ccc(N2CCOCC2)c2nonc12	12µM*	17	25%	1%
Cc1ccc(-c2nnc(SCC(=O)Nc3ccccc3F)o2)cc1	?	-95*	-9%	nt
CCc1ccc2c(CN3CCN(S(=O)(=O)c4ccc5c(c4)OCCO5)CC3)cc(=O)oc2c1	?	-22	?	9.3µM*
COc1ccccc1CNC(=O)CSc1nc(=O)[nH]c2c1CCC2	nt	-28	nt	nt
SMILES	Pf growth 96h	HCMV inh	HCV inhibitor	Pf growth 48h
NC(=O)c1ccc(NC(=O)C#Cc2ccccc2)cc1	?	-103*	?	?
CC(C)(c1ccccc1)c1ccc(OCC2CO2)cc1 (centres undefined)	37%	31	-1%	39%
Cc1ccc2c(c1)N(S(=O)(=O)c1ccc(CN3C(=O)c4cccnc4C3=O)s1)CCO2	4.1µM*	0	11%	25%
Cc1ccc2cc(CCl)c(Cl)nc2c1	2%	5	10µM*	-17%
COc1cccc(Cn2c(=O)n(-c3cccc(Cl)c3)c(=O)c3c4c(sc32)CN(C(C)=O)CC4)c1	nt	-10	nt	nt
Cc1cccc(C)c1NC(=O)/C(=C/c1ccco1)c1ccccc1	10µM*	70	6%	nt
COc1ccc(CNC(=O)Nc2nnc([C@@H]3C[C@H](O)[C@@H](CO)O3)s2)cc1	nt	-83*	nt	nt
